In the supplement of paper PMC11732987, “Enantioselective OTUD7B fragment discovery through chemoproteomics screening and high-throughput optimisation” (Communications Chemistry, 2025):

How the values were obtained:
Experiment in all cases: log2 ratio of Biotin-Ahx-Ub-VS probe labelling (fragment/DMSO); higher = less target engagement (more negative = stronger competition), active = hit call of the paper (q ≤ 0.05, log2 ratio ≤ -1)
Details in all cases: compound concentration: 200 uM; treatment time: 3 h
ALG13 = biological target: T1, ALG13 (UniProt Q9NP73)
T1 sequence (whole entry): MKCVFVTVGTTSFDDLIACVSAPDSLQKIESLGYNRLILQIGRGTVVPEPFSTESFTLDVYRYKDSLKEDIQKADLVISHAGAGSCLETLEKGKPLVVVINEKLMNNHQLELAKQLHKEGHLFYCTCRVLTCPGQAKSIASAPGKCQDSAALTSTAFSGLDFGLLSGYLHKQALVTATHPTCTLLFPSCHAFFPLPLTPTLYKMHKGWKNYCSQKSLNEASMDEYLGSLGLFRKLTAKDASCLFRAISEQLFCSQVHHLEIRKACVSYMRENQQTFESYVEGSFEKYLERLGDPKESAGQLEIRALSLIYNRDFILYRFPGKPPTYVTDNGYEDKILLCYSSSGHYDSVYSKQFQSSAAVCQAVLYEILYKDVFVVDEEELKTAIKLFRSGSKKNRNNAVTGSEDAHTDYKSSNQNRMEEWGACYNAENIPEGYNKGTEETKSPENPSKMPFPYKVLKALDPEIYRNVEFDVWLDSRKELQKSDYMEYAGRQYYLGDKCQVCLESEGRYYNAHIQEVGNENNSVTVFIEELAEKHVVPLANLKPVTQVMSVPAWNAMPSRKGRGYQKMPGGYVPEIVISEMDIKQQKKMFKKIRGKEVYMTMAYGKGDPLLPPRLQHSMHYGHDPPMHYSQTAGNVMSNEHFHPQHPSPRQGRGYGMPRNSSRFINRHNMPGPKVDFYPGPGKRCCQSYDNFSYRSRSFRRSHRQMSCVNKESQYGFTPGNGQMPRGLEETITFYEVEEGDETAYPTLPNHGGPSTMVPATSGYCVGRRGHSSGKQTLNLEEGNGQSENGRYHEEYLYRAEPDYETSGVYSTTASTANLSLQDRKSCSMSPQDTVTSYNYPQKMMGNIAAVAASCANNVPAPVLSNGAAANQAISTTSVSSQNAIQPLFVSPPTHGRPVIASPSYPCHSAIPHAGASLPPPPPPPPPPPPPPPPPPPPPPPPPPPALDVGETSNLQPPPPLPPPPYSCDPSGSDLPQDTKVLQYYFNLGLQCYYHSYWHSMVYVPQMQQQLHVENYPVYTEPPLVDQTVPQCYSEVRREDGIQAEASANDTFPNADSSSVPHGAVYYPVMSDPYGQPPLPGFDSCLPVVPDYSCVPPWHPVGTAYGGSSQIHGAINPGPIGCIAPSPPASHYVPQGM
Method in brief: (§1)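 Triplicate samples of HEK293T lysate, 495 µg each, received fragment at 200 µM or vehicle for 3 h, followed by Biotin-Ahx-Ub-VS (0.5 µM final) for 1 h. After NeutrAvidin enrichment of labelled DUBs and LysC/trypsin digestion, peptides were run by diaPASEF LC-MS/MS. The values are average log2 fragment/vehicle ratios from global-median-normalised Spectronaut label-free quantities, tested by unpaired t-test on proteins having ≥2 unique peptides.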

ATXN3 = ATXN3 (UniProt P54252)
Sequence of ATXN3 (P54252 whole entry): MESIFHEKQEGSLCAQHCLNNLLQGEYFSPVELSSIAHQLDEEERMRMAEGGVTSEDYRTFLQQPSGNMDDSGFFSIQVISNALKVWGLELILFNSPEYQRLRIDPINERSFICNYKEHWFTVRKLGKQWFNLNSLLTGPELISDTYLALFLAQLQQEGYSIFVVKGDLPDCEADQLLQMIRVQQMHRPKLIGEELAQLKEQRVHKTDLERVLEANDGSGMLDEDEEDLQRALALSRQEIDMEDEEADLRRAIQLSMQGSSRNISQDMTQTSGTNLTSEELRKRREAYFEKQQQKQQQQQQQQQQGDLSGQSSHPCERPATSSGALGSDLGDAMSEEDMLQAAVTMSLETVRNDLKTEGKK
Method in brief: as §1

BAP1 = biological target: T2, BAP1 (UniProt Q92560)
T2 sequence (whole entry): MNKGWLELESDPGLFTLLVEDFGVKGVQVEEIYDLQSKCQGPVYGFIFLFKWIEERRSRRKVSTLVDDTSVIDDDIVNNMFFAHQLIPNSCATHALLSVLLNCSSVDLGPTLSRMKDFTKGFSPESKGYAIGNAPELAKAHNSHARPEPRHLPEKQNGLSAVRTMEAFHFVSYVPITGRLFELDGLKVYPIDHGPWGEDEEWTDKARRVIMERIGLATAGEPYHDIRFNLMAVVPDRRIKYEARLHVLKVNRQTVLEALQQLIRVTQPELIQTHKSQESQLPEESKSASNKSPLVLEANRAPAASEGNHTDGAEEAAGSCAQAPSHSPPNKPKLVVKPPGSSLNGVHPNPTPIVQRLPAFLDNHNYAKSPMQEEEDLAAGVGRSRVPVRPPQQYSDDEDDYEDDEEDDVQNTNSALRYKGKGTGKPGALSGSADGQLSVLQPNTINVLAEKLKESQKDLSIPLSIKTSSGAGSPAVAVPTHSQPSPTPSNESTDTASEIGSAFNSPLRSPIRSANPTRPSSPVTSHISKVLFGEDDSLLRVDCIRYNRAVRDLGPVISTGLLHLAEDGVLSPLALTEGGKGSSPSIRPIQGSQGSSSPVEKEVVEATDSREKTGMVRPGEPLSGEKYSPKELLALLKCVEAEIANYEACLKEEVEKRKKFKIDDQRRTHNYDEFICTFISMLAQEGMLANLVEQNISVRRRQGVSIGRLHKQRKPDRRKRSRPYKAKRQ
Method in brief: as §1

EIF3F = EIF3F (UniProt O00303)
Sequence of EIF3F (O00303 whole entry): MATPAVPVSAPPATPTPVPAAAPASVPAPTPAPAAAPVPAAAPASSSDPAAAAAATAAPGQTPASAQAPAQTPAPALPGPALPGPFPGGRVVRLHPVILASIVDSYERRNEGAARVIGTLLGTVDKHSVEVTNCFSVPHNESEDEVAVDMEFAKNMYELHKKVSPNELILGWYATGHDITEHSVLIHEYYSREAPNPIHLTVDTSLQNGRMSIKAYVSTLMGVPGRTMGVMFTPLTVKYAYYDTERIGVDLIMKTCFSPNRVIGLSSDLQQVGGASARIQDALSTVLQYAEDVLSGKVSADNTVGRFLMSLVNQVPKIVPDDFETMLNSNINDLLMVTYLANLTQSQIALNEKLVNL
Method in brief: as §1

EIF3H = EIF3H (UniProt O15372)
Sequence of EIF3H (O15372 whole entry): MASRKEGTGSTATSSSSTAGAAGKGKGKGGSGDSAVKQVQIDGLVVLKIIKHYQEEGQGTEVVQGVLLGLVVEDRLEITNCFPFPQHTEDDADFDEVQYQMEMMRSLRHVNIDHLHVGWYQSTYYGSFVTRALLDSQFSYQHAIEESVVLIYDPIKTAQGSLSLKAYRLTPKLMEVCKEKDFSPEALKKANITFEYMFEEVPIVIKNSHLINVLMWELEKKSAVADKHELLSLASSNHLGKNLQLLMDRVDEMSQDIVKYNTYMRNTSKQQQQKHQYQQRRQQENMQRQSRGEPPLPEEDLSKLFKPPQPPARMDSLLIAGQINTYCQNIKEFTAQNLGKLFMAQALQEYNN
Method in brief: as §1

FAM105A = biological target: T3, FAM105A (UniProt Q9NUU6)
T3 sequence (whole entry): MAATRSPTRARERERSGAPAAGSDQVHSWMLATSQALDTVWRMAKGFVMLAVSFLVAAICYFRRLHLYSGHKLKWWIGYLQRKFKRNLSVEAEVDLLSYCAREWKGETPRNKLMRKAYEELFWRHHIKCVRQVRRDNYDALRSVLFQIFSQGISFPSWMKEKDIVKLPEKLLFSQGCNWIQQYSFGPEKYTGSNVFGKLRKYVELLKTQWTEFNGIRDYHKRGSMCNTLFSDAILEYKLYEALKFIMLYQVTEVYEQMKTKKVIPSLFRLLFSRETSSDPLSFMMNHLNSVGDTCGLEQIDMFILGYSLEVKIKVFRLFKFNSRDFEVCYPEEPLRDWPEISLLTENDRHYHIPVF
Method in brief: as §1

OTUB1 = OTUB1 (UniProt Q96FW1)
Sequence of OTUB1 (Q96FW1 whole entry): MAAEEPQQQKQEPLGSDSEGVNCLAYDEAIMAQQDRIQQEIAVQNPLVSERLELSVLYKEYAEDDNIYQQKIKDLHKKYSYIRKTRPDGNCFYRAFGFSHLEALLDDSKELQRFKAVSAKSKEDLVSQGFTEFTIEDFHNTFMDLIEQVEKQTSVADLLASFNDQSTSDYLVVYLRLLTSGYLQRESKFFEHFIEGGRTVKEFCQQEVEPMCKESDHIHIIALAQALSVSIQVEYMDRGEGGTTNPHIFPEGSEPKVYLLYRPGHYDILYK
Method in brief: as §1

OTUD4 = biological target: T4, OTUD4 (UniProt Q01804)
T4 sequence (whole entry): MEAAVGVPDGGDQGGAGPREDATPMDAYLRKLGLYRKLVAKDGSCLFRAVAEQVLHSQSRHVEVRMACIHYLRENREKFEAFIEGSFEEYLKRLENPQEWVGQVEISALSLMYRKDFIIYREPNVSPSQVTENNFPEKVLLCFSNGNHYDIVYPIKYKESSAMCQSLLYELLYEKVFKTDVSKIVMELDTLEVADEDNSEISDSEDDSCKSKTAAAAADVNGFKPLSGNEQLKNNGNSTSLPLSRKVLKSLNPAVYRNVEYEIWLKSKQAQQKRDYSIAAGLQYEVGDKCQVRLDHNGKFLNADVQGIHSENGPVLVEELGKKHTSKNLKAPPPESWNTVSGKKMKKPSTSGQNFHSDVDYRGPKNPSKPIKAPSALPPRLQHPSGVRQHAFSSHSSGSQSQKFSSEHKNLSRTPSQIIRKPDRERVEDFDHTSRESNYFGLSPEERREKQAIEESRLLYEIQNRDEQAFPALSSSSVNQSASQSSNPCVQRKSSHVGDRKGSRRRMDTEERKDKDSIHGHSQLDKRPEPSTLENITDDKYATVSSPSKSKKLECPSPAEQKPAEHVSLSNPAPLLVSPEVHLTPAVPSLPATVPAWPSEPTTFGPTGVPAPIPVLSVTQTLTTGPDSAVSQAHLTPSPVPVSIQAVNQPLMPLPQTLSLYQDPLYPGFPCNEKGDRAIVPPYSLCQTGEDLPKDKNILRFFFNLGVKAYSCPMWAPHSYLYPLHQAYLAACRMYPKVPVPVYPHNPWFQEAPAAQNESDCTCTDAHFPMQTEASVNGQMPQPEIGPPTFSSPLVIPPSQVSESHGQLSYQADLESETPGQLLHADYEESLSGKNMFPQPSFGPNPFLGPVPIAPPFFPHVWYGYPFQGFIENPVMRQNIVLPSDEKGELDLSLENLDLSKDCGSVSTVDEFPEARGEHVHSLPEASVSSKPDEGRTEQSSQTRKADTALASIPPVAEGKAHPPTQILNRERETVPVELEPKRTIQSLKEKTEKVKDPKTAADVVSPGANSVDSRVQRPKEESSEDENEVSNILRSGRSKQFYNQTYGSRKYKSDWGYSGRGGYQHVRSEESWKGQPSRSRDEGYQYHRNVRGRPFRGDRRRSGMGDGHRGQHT
Method in brief: as §1

OTUD5 = biological target: T5, OTUD5 (UniProt Q96G74)
T5 sequence (whole entry): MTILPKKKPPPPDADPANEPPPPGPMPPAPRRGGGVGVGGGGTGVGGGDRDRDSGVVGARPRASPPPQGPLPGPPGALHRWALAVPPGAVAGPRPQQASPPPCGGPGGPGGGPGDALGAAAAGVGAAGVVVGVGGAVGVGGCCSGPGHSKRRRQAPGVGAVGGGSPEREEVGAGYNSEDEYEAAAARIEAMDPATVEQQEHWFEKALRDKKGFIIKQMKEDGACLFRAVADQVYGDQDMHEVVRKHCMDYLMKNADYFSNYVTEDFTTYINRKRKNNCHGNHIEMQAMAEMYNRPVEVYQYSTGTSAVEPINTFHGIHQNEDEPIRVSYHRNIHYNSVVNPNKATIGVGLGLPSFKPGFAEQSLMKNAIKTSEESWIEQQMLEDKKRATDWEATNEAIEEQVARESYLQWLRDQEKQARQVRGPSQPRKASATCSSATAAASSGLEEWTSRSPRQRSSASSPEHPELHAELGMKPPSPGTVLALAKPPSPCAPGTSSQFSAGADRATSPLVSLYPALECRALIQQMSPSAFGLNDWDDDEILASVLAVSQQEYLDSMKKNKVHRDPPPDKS
Method in brief: as §1

Measured: log2 ratio of Biotin-Ahx-Ub-VS probe labelling

O=C(CCl)NCC(=O)N1CCCC1
inactive: ALG13 0.0112 | ATXN3 -0.179 | BAP1 -0.409 | EIF3F -0.198 | EIF3H 0.0708 | FAM105A -0.573 | OTUB1 -0.202 | OTUD4 -0.278 | OTUD5 -0.231
